Six molecules from ChEMBL document CHEMBL1961873, “Compounds: GSK PKIS; Assays: Nanosyn kinase panel” (2012) can be followed below.

In test [1] the target is Mitogen-activated protein kinase kinase kinase kinase 4 (Homo sapiens) (UniProt O95819). Conditions: at 1 µM.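 Further: reported figure is an averaged inhibition value.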
The target in test [2] is Dual specificity mitogen-activated protein kinase kinase 1 (Homo sapiens) (UniProt Q02750). Conditions: at 0.1 µM.
For test [3] the target is unchanged. Conditions: at 1 µM.
Test [4] has as its target Misshapen-like kinase 1 (Homo sapiens) (UniProt Q8N4C8). As to conditions: at 0.1 µM.
The target is the same in test [5]. Conditions: at 1 µM.
Test [6] deals with T1, Serine/threonine-protein kinase 4 (Homo sapiens) (UniProt Q13043).
T1 sequence (whole entry): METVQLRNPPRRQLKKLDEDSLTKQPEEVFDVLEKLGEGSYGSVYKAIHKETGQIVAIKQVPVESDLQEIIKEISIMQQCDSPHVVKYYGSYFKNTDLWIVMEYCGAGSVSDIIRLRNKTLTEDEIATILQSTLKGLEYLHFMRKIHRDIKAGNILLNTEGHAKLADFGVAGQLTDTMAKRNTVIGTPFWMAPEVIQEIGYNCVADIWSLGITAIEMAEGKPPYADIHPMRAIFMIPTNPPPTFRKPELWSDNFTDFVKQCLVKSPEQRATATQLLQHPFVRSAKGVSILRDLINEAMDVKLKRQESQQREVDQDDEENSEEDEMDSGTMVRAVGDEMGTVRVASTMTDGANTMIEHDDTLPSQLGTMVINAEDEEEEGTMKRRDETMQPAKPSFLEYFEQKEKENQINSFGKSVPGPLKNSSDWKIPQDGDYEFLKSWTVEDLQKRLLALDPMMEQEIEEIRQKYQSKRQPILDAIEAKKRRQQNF
As to conditions: at 0.1 µM.

The target of test [7] is T1, Serine/threonine-protein kinase 4 (Homo sapiens). As to conditions: at 1 µM.
In test [8] the target is T2, Serine/threonine-protein kinase 3 (Homo sapiens) (UniProt Q13188).
T2 sequence (whole entry): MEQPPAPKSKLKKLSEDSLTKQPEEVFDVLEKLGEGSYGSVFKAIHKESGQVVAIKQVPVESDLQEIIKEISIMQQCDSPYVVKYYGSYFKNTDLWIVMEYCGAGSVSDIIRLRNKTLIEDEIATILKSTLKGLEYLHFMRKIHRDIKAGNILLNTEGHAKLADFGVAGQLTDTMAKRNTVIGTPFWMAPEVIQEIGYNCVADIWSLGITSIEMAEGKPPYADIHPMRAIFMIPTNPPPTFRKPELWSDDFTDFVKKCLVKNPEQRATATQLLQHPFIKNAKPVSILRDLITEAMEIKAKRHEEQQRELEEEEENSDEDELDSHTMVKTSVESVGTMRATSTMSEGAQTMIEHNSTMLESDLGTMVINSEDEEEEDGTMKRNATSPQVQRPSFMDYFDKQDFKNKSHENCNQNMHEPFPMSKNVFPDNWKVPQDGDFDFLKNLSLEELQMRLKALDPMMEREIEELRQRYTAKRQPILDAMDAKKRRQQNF
As to conditions: at 0.1 µM.

Test [9] has as its target T2, Serine/threonine-protein kinase 3 (Homo sapiens). Conditions: at 1 µM.
Test [10] addresses Serine/threonine-protein kinase 26 (Homo sapiens) (UniProt Q9P289). As to conditions: at 0.1 µM.
Test [11] shares this target. As to conditions: at 1 µM.
Test [12] addresses Serine/threonine-protein kinase PAK 1 (Homo sapiens) (UniProt Q13153). As to conditions: at 0.1 µM.
Test [13] has the same target. As to conditions: at 1 µM.
The target of test [14] is Serine/threonine-protein kinase PAK 2 (Homo sapiens) (UniProt Q13177). Conditions: at 0.1 µM.
Serine/threonine-protein kinase PAK 2 (Homo sapiens), sequence (Q13177 whole entry): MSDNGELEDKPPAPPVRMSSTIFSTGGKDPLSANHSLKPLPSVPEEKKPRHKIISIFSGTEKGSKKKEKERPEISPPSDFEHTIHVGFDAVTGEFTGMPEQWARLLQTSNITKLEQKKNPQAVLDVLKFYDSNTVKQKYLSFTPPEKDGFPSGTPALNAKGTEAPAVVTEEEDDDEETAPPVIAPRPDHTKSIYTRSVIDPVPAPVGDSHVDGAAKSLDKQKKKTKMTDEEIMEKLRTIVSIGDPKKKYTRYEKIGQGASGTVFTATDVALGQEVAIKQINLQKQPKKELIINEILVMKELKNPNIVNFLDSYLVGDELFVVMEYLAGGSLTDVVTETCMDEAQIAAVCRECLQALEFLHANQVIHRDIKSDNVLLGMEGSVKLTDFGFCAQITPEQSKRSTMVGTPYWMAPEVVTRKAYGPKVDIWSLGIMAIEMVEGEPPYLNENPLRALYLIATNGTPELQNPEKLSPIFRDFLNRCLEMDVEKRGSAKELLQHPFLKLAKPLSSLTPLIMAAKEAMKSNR
The target is the same in test [15]. As to conditions: at 1 µM.
Test [16] has as its target Serine/threonine-protein kinase PAK 3 (Homo sapiens) (UniProt O75914). Conditions: at 0.1 µM.
Test [17] has the same target. As to conditions: at 1 µM.
For test [18], the target named is Serine/threonine-protein kinase PAK 5 (Homo sapiens) (UniProt Q9P286). As to conditions: at 0.1 µM.
Serine/threonine-protein kinase PAK 5 (Homo sapiens), sequence (Q9P286 whole entry, looked up): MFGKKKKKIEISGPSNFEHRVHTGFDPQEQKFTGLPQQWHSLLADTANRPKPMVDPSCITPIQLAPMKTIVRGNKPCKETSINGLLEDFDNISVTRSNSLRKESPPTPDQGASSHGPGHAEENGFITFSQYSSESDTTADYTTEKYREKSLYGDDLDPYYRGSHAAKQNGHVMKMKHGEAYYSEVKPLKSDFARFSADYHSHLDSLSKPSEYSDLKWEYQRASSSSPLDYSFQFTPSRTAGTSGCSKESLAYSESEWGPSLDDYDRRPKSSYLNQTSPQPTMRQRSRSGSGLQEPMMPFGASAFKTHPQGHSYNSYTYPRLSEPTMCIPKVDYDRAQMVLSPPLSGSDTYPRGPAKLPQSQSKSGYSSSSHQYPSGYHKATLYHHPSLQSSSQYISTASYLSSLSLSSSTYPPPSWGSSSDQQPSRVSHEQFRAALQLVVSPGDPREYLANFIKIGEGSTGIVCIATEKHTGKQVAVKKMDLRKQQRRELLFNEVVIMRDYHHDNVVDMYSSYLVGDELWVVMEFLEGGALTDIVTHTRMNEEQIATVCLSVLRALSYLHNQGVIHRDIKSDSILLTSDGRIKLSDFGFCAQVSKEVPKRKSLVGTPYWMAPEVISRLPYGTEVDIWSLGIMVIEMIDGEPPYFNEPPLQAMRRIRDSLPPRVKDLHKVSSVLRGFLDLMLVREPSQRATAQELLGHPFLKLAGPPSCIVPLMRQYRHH
The target is the same in test [19]. Conditions: at 1 µM.
Test [20] addresses Serine/threonine-protein kinase PAK 6 (Homo sapiens) (UniProt Q9NQU5). As to conditions: at 0.1 µM.

Serine/threonine-protein kinase PAK 1 (Homo sapiens), sequence (Q13153 whole entry): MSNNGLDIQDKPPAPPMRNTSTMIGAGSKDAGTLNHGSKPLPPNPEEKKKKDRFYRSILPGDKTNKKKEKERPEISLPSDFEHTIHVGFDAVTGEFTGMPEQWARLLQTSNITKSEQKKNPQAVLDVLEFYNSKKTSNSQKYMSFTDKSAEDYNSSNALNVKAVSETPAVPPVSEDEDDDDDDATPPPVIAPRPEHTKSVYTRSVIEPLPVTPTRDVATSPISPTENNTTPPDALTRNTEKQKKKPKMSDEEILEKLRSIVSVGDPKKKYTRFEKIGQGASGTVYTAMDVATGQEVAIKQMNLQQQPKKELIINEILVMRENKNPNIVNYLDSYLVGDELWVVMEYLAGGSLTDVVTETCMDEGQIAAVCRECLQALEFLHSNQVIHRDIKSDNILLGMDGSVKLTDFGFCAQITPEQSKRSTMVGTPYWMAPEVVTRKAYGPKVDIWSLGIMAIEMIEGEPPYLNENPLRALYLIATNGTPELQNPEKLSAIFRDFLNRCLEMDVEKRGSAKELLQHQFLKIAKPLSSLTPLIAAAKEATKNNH
Serine/threonine-protein kinase PAK 6 (Homo sapiens), sequence (Q9NQU5 whole entry, looked up): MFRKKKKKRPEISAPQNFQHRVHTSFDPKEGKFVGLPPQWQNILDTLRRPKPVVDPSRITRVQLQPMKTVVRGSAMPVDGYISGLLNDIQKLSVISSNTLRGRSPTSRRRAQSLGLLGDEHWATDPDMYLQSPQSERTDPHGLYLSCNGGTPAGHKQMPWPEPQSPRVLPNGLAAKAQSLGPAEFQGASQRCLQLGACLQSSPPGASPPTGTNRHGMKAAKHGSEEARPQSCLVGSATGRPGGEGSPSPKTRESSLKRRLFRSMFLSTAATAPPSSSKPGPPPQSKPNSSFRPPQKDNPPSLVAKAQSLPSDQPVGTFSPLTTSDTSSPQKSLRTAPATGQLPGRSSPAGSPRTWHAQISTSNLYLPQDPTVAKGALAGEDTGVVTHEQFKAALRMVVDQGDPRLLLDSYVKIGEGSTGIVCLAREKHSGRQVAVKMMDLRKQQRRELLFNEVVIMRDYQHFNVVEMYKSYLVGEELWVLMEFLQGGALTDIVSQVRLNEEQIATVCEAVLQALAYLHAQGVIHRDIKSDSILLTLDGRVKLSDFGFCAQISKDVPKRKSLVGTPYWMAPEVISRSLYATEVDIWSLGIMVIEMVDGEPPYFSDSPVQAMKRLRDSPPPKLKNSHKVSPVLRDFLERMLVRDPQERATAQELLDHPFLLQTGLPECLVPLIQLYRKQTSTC
Mitogen-activated protein kinase kinase kinase kinase 4 (Homo sapiens), sequence (O95819 2-1239 limits assumed): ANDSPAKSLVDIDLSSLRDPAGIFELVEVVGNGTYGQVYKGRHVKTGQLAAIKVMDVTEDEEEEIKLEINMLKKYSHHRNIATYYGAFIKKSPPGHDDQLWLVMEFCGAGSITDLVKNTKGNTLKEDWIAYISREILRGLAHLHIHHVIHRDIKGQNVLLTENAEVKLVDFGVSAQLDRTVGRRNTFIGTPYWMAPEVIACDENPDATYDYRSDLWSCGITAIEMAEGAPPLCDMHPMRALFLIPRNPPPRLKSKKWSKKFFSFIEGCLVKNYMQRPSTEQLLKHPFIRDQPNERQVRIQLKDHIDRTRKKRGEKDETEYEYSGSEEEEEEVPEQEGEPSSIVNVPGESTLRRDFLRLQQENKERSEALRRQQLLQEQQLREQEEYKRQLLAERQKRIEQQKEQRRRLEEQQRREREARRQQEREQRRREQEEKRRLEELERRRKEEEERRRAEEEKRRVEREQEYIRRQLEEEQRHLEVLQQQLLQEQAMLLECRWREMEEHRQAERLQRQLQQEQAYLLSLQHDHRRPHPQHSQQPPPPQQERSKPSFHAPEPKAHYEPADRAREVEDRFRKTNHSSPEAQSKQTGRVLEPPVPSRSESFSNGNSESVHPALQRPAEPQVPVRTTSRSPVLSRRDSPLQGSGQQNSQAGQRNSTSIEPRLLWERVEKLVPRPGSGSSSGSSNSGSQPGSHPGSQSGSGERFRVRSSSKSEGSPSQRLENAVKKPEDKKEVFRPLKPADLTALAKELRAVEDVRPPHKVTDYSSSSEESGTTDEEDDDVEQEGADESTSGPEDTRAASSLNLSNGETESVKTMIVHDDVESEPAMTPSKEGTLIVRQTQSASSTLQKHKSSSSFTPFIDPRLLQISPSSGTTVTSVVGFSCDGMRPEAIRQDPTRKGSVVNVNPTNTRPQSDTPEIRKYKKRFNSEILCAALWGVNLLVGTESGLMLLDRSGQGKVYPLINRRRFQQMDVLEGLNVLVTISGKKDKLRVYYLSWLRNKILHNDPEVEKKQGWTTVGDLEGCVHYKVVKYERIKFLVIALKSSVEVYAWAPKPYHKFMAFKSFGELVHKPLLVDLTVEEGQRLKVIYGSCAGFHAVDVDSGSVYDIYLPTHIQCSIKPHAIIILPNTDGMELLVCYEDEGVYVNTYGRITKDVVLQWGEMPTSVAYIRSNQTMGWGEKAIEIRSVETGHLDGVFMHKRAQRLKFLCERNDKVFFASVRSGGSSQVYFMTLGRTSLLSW
Serine/threonine-protein kinase 26 (Homo sapiens), sequence (Q9P289 2-416 limits assumed): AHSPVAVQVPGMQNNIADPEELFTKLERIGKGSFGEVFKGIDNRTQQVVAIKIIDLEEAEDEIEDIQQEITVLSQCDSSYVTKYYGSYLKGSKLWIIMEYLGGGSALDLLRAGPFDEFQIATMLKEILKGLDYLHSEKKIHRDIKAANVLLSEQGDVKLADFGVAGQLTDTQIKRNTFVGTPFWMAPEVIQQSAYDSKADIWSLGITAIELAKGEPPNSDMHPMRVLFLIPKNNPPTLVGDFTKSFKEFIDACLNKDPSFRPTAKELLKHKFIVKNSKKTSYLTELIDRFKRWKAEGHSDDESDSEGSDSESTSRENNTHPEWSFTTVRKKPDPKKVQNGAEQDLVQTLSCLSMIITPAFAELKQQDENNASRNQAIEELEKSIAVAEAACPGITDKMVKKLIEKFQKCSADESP
Serine/threonine-protein kinase PAK 3 (Homo sapiens), sequence (O75914 whole entry, looked up): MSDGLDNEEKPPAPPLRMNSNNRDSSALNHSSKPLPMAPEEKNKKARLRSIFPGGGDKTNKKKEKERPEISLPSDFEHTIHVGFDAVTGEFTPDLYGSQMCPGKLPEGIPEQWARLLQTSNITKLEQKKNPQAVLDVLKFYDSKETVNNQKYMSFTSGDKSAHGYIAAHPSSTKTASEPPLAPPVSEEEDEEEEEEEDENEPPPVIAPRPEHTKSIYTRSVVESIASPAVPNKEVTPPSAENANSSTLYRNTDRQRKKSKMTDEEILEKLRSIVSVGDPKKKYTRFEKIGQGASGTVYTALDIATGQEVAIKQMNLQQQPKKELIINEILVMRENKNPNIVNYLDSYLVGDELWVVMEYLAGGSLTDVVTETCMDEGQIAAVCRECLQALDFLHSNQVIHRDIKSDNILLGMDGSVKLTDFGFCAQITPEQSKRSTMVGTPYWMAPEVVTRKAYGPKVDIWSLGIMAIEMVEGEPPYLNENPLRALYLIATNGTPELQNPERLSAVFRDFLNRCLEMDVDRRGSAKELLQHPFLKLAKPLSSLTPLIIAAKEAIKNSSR

On to `O=C(O[C@H]1CN[C@H](C#Cc2cc3ncnc(Nc4ccc(Cc5ccccc5)cc4)c3s2)C1)N1CCOCC1`, for which the inhibition in [1] is -0.81%; in [2], 1.32%; in [3] it was 1.73%; in [4], 3.34%; in test [5], 1.04%; in test [6], 1.14%. In addition, the inhibition was 3.13% in test [7]; 3.94% in [8]; 3.64% in test [9]; -0.29% in test [10]; -0.68% in test [11]; 0.1% in [12]. The inhibition in test [13] worked out at 2.79%; in [14], 0.85%; in test [15] it was 0.99%; in test [16] it was 3.06%; in test [17], 2.95%; in test [18] it was 0.53%. Further, the inhibition is 0.17% in [19] and -2.8% in test [20].
Take `CCn1c(-c2nonc2N)nc2cnc(Oc3cccc(NC(=O)c4ccc(N(C)C)cc4)c3)cc21`: the inhibition is 29.4% in test [1]; 1.11% in test [2]; 2.61% in test [3]; 3.19% in test [4]; 28.2% in test [5]; -0.06% in test [6]. Further, the inhibition in test [7] was 1.47%; in [8] it was 0.98%; in [9] it was 2.32%; in [10], -1.48%; in test [11], 0.84%; in test [12], 3.97%. In addition, the inhibition in test [13] was 6.82%; in test [14] it was 0.04%; in [15], 0.22%; in [16] it was 1.76%; in test [17], 2.25%; in test [18] it was 2.13%. Further, the inhibition in test [19] is -2.93%; in test [20], 2.57%.
Take `CCCN1CCC(c2ccc(Nc3nc(Nc4cc(F)ccc4C(N)=O)c4cc[nH]c4n3)c(OC)c2)CC1`: the inhibition in [1] is 78.9%; in test [2], 9.27%; in test [3] it was 37.7%; in test [4] it was 21.8%; in [5] it was 70.2%; in test [6] it was 10.6%. Further, the inhibition in test [7] was 43.9%; in test [8], 5.71%; in test [9], 13.8%; in [10] it was -0.72%; in [11], 0.06%; in test [12] it was 5.31%. Besides, the inhibition in [13] turned out to be 3.04%; in test [14], 1.19%; in [15], 2.08%; in [16] it was 4.32%; in [17], 5.21%; in test [18], 1.36%. Besides, the figures for the inhibition in test [19] and in test [20] were 22.6% and -9.18%, respectively.
On to `c1cc(-c2cnn3nc(N4CCOCC4)ccc23)nc(NC2CC2)n1`, for which the inhibition in test [1] was determined as 20.9%; in [2], 4.84%; in test [3], 9.33%; in test [4] it was 4.94%; in test [5], 13.9%; in [6] it was 7.25%. Moreover, the inhibition in test [7] is 10.3%; in [8], 8.19%; in test [9], 8.11%; in test [10], -0.92%; in test [11], -4.91%; in test [12], -0.13%. Besides, the inhibition is 5.07% in [13]; 3.69% in test [14]; 3.04% in [15]; 4.26% in test [16]; 4.93% in test [17]; 6.57% in test [18]. Further, the inhibition in [19] worked out at 1.19%; in test [20], 4.42%.
`Cc1ccc(O)cc1Nc1ccnc2cc(-c3ccccn3)ccc12`: the inhibition in [1] turned out to be 75.5%; in [2], 6.05%; in test [3], 4.87%; in test [4], 21.3%; in test [5], 65.2%; in test [6] it was 7.99%. For the same molecule, the inhibition in [7] is 8.81%; in test [8], 8.56%; in [9], 6.61%; in test [10], -2.79%; in test [11] it was -0.53%; in test [12], 7.92%. Further, the inhibition in test [13] was 8.64%; in test [14] it was 3.37%; in [15], 2.71%; in test [16] it was 4.92%; in [17], 5%; in test [18] it was 3.23%. Further, the inhibition was 0.07% in test [19] and 4.84% in test [20].
In the case of `COc1cccc(-n2ncc3c(N/N=C/c4ccc(F)cc4)ncnc32)c1`, the inhibition in test [1] was 21.2%; in test [2], 4.9%; in test [3], 3.13%; in test [4], 7.39%; in test [5], 17.2%; in [6], 7.56%. The inhibition in test [7] is 9.41%; in test [8], 9.36%; in [9], 9.98%; in test [10] it was -1.54%; in test [11], -2.12%; in [12], 4.83%. For the same molecule, the inhibition in test [13] was found to be 7.12%; in test [14] it was 2.32%; in [15], 2.24%; in [16] it was 4.66%; in [17], 4.91%; in test [18] it was 9.72%. Further, the inhibition in test [19] was determined as 5.66%; in [20] it was 3.88%.
